# Experimental data reported in PubChem BioAssay.
# Records with an inconclusive call do not appear. The source made the active and inactive calls. Unless noted, cut-off not given; nearly all actives show AC50 up to about 26 µM.
# Legend:
# [1] = growth inhibition of DIPG glioma cells, dose response, cell-based, SU-DIPG-XVII, MIPE5.0, CellTiter-Glo, qHTS (AID 1347060); settings: SU-DIPG-XVII viability, CellTiter-Glo ATP luminescence;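 on AC50: cells exposed to compound for 48 hours before viability readout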
# [2] = growth inhibition of DIPG glioma cells, dose response, cell-based, SU-DIPG-XIII, MIPE4.0, CellTiter-Glo, qHTS (AID 1347061; cut-off not given, nearly all actives have AC50 up to about 37 µM;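 further: cells exposed to compound for 48 hours before readout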); settings: SU-DIPG-XIII viability, CellTiter-Glo ATP luminescence
# [3] = growth inhibition of DIPG glioma cells, dose response, cell-based, SU-DIPG-XIII, MIPE5.0, CellTiter-Glo, qHTS (AID 1347064; cut-off not given, nearly all actives have AC50 up to about 23 µM;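 on AC50: cells exposed to compound for 48 hours before the viability read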); settings: SU-DIPG-XIII viability, CellTiter-Glo ATP luminescence
# [4] = molecular target: NAD(+) hydrolase SARM1 (Homo sapiens) (UniProt Q6SZW1); assay: SARM1 TIR NADase inhibitors, cell lysate, NAD-Glo luminescence (AID 1508614;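 active means compound whose remaining NAD level is above about 45 nM, limit read from the data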); settings: SAM-TIR HEK293T lysate NADase, at 1 µM, stronger effect = higher value
# [5] = hESC survival regulators, cell-based (AID 493140; call rule not given here;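 further: cells exposed to compounds for four days before counting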); settings: human embryonic stem cell survival screen; stronger effect = higher value
# [6] = circadian clock period modulators, cell-based, LOPAC library, luminescence reporter (AID 2774; call rule not given here;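 further: values are relative to mean of DMSO wells on each plate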); settings: circadian reporter cells, at 7 µM, actives lie on both sides
# [7] = system: Hepatitis C virus NS3 helicase; assay: HCV NS3 helicase inhibitors, primary screen, biochemical, fluorescence polarization, LOPAC1280 library (AID 687035; in the data active means inhibition above about 37%); settings: Purified HCV NS3 helicase, Cy5-dT15 ssDNA binding fluorescence polarization; stronger effect = higher value; concentration not given here
# [8] = Cy5 fluorescence quenching or enhancement artefacts, artefact control for HCV NS3 helicase inhibitor project, biochemical, LOPAC1280 (AID 687037; call rule not given here); settings: Cy5-DNA-NS3h complex fluorescence interference counterscreen
# [9] = modifiers of HSF1 nuclear foci, imaging, Selleck Cancer Library (AID 1347162; in the data active means plate-normalised HSF1 focus index below about 0.46); settings: human cells, at 10 µM; SSMD: measured here: HSF1 foci SSMD mean; cell count: measured here: cell number; plate-normalised HSF1 focus index: stronger effect = lower value
# Chain of NAD(+) hydrolase SARM1 (Homo sapiens) (Q6SZW1 whole entry, looked up): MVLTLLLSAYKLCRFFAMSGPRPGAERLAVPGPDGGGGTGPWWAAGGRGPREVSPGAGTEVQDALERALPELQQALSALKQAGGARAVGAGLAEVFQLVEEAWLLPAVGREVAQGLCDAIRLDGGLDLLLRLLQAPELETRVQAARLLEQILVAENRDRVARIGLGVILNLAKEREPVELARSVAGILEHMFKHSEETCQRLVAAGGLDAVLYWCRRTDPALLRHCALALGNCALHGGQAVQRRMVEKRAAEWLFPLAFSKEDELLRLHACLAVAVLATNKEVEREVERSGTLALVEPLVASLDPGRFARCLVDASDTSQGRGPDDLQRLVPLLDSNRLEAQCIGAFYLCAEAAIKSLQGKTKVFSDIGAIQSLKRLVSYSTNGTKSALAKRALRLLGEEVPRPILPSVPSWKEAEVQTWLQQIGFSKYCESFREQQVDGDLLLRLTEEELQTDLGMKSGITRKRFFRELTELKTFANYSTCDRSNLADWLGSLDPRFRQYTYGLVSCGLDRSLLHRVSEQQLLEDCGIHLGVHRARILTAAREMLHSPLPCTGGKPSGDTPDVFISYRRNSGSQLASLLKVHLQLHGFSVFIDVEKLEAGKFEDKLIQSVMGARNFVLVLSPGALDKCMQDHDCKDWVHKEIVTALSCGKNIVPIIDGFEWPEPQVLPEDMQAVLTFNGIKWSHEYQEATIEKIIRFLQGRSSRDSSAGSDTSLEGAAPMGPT
smiles,measurement,setting,value
O=C(O)c1ccc(-n2nc(-c3ccccc3O)nc2-c2ccccc2O)cc1,AC50,[1],16.6 µM (active)
N#Cc1c(N(CC(=O)O)CC(=O)O)sc(C(=O)O)c1CC(=O)O,outcome,[1],inactive
same,outcome,[2],inactive
same,outcome,[3],inactive
C[C@]12CCC(=O)C=C1[C@@H]1C[C@@H]1[C@H]1[C@@H]3[C@@H]4C[C@@H]4[C@@]4(CCC(=O)O4)[C@@]3(C)CC[C@@H]12,outcome,[1],inactive
same,outcome,[2],inactive
same,outcome,[3],inactive
same,remaining NAD,[4],10 nM (inactive)
O=[N+]([O-])c1cncn1CCN1CCOCC1,outcome,[1],inactive
same,outcome,[3],inactive
N=C(N)c1ccc2cc(OC(=O)c3ccc(N=C(N)N)cc3)ccc2c1,outcome,[2],inactive
same,outcome,[3],inactive
Clc1ccc(C(Cn2ccnc2)OCc2ccc(Sc3ccccc3)cc2)c(Cl)c1 (centres undefined),AC50,[1],20.9 µM (active)
same,AC50,[3],20.9 µM (active)
CC(=O)OCC(=O)[C@@]12N=C(C)O[C@@H]1C[C@H]1[C@@H]3CCC4=CC(=O)C=C[C@]4(C)[C@H]3[C@@H](O)C[C@@]12C,outcome,[1],inactive
same,outcome,[2],inactive
same,outcome,[3],inactive
same,remaining NAD,[4],10 nM (inactive)
c1cnc2cc3c(cc2n1)C1CNCC3C1,outcome,[1],inactive
same,outcome,[2],inactive
same,outcome,[3],inactive
CN1CCCN=C1/C=C/c1cccs1,survival,[5],25.8 (inactive)
same,outcome,[1],inactive
N[C@@H](Cc1c[nH]c2ccc(O)cc12)C(=O)O,period change,[6],-0.25 h (inactive)
same,inhibition,[7],-3% (inactive)
same,fluorescence ratio (interference),[8],1 (inactive)
same,outcome,[1],inactive
same,outcome,[2],inactive
same,outcome,[3],inactive
CCC1=C[C@@H]2CN(C1)Cc1c([nH]c3ccccc13)[C@@](C(=O)OC)(c1cc3c(cc1OC)N(C)[C@H]1[C@@](O)(C(=O)OC)[C@H](OC(C)=O)[C@]4(CC)C=CCN5CC[C@]31[C@@H]54)C2,AC50,[1],0.204 µM (active)
same,AC50,[3],2.29 µM (active)
same,SSMD,[9],1.19
same,cell count,[9],6320
same,plate-normalised HSF1 focus index,[9],1.08 (inactive)
C=CC(=O)Nc1cc2c(Nc3ccc(F)c(Cl)c3)ncnc2cc1OCCCN1CCOCC1,AC50,[1],6.61 µM (active)
same,AC50,[3],9.34 µM (active)
NCCCC(N)(C(=O)O)C(F)F (centres undefined),period change,[6],-0.04 h (inactive)
same,inhibition,[7],-3% (inactive)
same,fluorescence ratio (interference),[8],1 (inactive)
same,outcome,[1],inactive
same,outcome,[3],inactive
COc1ccc2cccc(CCNC(C)=O)c2c1,outcome,[2],inactive
same,outcome,[3],inactive
Cc1cc(=O)c2c(O)c3c(O)cc(=O)c4c3c3c(cc(O)c1c23)C(C)(C)C=4O,AC50,[2],11.8 µM (active)
CC1(C)CCC(C)(C)c2cc(NC(=O)c3ccc(C(=O)O)cc3)ccc21,outcome,[1],inactive
same,AC50,[2],23.5 µM (active)
same,outcome,[3],inactive
CC(C(=O)O)c1ccc2c(c1)CC(=O)c1ccccc1S2 (centres undefined),outcome,[1],inactive
same,AC50,[2],0.0059 µM (active)
same,outcome,[3],inactive
CCOC(=O)c1ccc(C#Cc2ccc3c(c2)C(C)(C)CCS3)nc1,AC50,[1],26.3 µM (active)
CCCCN(CCCC)CC(O)c1cc(Cl)cc2c1-c1ccc(Cl)cc1/C2=C/c1ccc(Cl)cc1 (centres undefined),outcome,[2],inactive
Cc1ccccc1C(=O)Nc1ccc(C(=O)N2CCCC(O)c3cc(Cl)ccc32)c(C)c1 (centres undefined),outcome,[1],inactive
same,outcome,[2],inactive
CN(C)C(=O)COC(=O)Cc1ccc(OC(=O)c2ccc(N=C(N)N)cc2)cc1,outcome,[1],inactive
same,outcome,[3],inactive
COc1ccc(-c2ccc3cc(C(=O)O)ccc3c2)cc1C12CC3CC(CC(C3)C1)C2,AC50,[1],3.32 µM (active)
same,remaining NAD,[4],10 nM (inactive)
Cc1cc2c(cc1CC(=O)c1sccc1S(=O)(=O)Nc1onc(C)c1Cl)OCO2,outcome,[1],inactive
Cc1ccc(Nc2nccc(N(C)c3ccc4c(C)n(C)nc4c3)n2)cc1S(N)(=O)=O,AC50,[1],3.32 µM (active)
same,AC50,[3],3.72 µM (active)
same,SSMD,[9],1.61
same,cell count,[9],7340
same,plate-normalised HSF1 focus index,[9],1.1 (inactive)
CC(C)OC(=O)OCOP(=O)(CO[C@H](C)Cn1cnc2c(N)ncnc21)OCOC(=O)OC(C)C,outcome,[2],inactive
Cc1nnc(C(=O)NC(C)(C)c2nc(C(=O)NCc3ccc(F)cc3)c(O)c(=O)n2C)o1,outcome,[1],inactive
same,outcome,[2],inactive
O=C(Nc1ccc(S(=O)(=O)N2CCOCC2)cc1)c1cc(Cl)ccc1NS(=O)(=O)c1ccc(Cl)s1,outcome,[1],inactive
CCCCc1oc2ccc(NS(C)(=O)=O)cc2c1C(=O)c1ccc(OCCCN(CCCC)CCCC)cc1,AC50,[1],13.2 µM (active)
same,AC50,[2],18.7 µM (active)
same,AC50,[3],11.8 µM (active)
O=P(O)(O)C(O)(Cn1ccnc1)P(=O)(O)O,outcome,[1],inactive
same,outcome,[2],inactive
same,outcome,[3],inactive
CCOC(=O)c1c(C)n(C)c2ccc(O)cc12,outcome,[1],inactive
CC(=O)N[C@H]1[C@H]([C@H](O)[C@H](O)CO)OC(C(=O)O)=C[C@@H]1N=C(N)N,outcome,[2],inactive
CC(C)C[C@H](NC(=O)[C@H](CCc1ccccc1)NC(=O)CN1CCOCC1)C(=O)N[C@@H](Cc1ccccc1)C(=O)N[C@@H](CC(C)C)C(=O)[C@@]1(C)CO1,AC50,[1],0.0148 µM (active)
same,AC50,[3],0.00742 µM (active)
COC(c1ccccc1)(c1ccccc1)[C@H](Oc1nc(C)cc(C)n1)C(=O)O,outcome,[2],inactive
NC(=O)c1ncn([C@@H]2O[C@H](CO)[C@@H](O)[C@H]2O)c1N,outcome,[1],inactive
same,outcome,[2],inactive
same,outcome,[3],inactive
same,remaining NAD,[4],10 nM (inactive)
Clc1ccc(C(Cn2ccnc2)OCc2c(Cl)cccc2Cl)c(Cl)c1 (centres undefined),survival,[5],13.2 (inactive)
same,AC50,[1],23.5 µM (active)
same,AC50,[3],20.9 µM (active)
COCCCN1CCC(NC(=O)c2cc(Cl)c(N)c3c2OCC3)CC1,outcome,[1],inactive
CC(C)(C)C(=O)Oc1ccc(S(=O)(=O)Nc2ccccc2C(=O)NCC(=O)O)cc1,inhibition,[7],-5% (inactive)
same,fluorescence ratio (interference),[8],0.9 (inactive)
same,outcome,[1],inactive
same,outcome,[2],inactive
same,outcome,[3],inactive
CC(C)(C)C(=O)OCOP(=O)(COCCn1cnc2c(N)ncnc21)OCOC(=O)C(C)(C)C,AC50,[2],20.9 µM (active)
same,AC50,[3],18.6 µM (active)
CCCCC(CC)COC(=O)C(C#N)=C(c1ccccc1)c1ccccc1 (centres undefined),remaining NAD,[4],10 nM (inactive)
O=C(OC1C[C@H]2CC[C@@H](C1)[N+]21CCCC1)C(O)(c1ccccc1)c1ccccc1 (some centres undefined),remaining NAD,[4],10 nM (inactive)
O=C(O)c1cccc(-c2noc(-c3ccccc3F)n2)c1,outcome,[2],inactive
Cc1ccc(-c2ncc(Cl)cc2-c2ccc(S(C)(=O)=O)cc2)cn1,outcome,[3],inactive
Cc1c(C(=O)NN2CCCCC2)nn(-c2ccc(Cl)cc2Cl)c1-c1ccc(Cl)cc1,AC50,[2],20.9 µM (active)
